Screening results: PubChem BioAssay, National Center for Advancing Translational Sciences (NCATS)
An excerpt weighted towards active compounds, which were near 18% of everything screened.
DT40 TDP1 no CPT – qHTS for Inhibitors of human tyrosyl-DNA phosphodiesterase 1 (TDP1): qHTS in cells in absence of CPT. DT40 Tdp1-/- hTDP1 cells, no CPT, ATP luminescence, 48 h. Potency, µM (doses to about 46.2 µM), for the others: top-dose activity change, negative = growth inhibition, usual class: inhibitors. actives 15% (n = 420,000). AID 686978, 2013; note: potency is the fitted concentration of half-maximal effect; nearly all actives have a fitted effect of over 55% in size
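Growth of hTDP1-complemented DT40 Tdp1-knockout cells is measured by ATP luminescence after at least 48 hr compound exposure at 37 °C, with DMSO substituting for the 20 nM CPT used in the parallel screen.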
IL1B secr inh – inhibitors of inflammasome signaling (IL-1 beta secretion); THP-1 LPS/ATP IL-1B secretion, AlphaLISA, 16 h; hits give low values; actives 4.7% (n = 360,000); activity change, % at 57.5 µM; in the data active = activity change below about -50%; inconclusive = mostly about -30% to -49%
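Secreted IL-1B measured by AlphaLISA bead assay after 16 h compound exposure of THP-1 cells; compounds (final up to 57.5 uM) added 1 h before LPS (250 ng/mL) and ATP (1.25 mM) stimulation; lower signal means less secretion.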
TDP1 inh – inhibitors of human tyrosyl-DNA phosphodiesterase TDP1; Q9NUW8; recombinant TDP1, AlphaScreen DNA substrate cleavage; Potency, µM (highest dose often 130 µM), for the others: top-dose activity change, negative = inhibition, usual class: inhibitors; actives 0.28% (n = 350,000); note: potency is the fitted concentration of half-maximal effect; nearly all actives have a fitted effect of over 40% in size
Target sequence (Q9NUW8 whole entry, looked up): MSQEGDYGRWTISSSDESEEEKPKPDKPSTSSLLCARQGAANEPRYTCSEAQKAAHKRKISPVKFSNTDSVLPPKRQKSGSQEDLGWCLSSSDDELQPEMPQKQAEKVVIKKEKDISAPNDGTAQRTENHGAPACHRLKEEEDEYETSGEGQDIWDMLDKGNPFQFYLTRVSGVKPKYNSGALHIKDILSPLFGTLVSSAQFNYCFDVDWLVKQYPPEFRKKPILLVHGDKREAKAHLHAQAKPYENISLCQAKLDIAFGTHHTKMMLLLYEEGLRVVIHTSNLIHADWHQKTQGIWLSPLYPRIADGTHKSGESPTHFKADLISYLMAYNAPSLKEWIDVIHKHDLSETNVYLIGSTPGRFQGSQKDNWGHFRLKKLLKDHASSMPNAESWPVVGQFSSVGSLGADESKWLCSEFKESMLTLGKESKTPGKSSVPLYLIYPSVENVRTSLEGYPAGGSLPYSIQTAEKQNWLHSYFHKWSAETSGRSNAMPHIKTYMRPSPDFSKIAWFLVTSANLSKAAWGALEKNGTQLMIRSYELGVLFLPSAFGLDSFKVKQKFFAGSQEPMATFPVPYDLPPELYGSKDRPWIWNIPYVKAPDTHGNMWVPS
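Recombinant E. coli-expressed Tdp1 (1 nM) preincubated with compound 15 min at RT, then 5'-biotin/3'-phosphotyrosine-FITC DNA substrate (15 nM) added for 5 min. AlphaScreen beads (10 ug/ml) added, 10 min RT; tyrosine-FITC cleavage read as signal loss.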
Six1-Eya2 blk – inhibitors of human Six1/Eya2 interaction. Q15475+O00167. AlphaScreen GST-Six1/His-Eya2 binding, biochemical; hits give low values. activity change, % (no concentration beside the values). actives 0.56% (n = 360,000). AID 651725; in the data active = activity change below about -65%; inconclusive = mostly about -30% to -63%
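Compounds are tested against tagged Six1 and Eya2 proteins bridged by glutathione donor and nickel acceptor beads; after a one-hour incubation at 37 °C without light, AlphaScreen emission is recorded.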
CtBP-E1A blk – CtBP/E1A binding inhibition; actives 0.49% (n = 340,000); AlphaScreen GST-E1A/His-CtBP binding, 1536-well; hits give low values; AID 651724; activity change, % (test concentration not listed); in the data active = activity change below about -65%; inconclusive = mostly about -30% to -63%
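GST-E1A and His-tagged CtBP (125 nM each as 5X stock) were preincubated with pin-transferred compound for 2 h at 37 °C in the dark, then glutathione donor and nickel acceptor beads were added for 1 h before AlphaScreen reading.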
TDP1 cell CPT – DT40-hTDP1 cell growth loss with CPT; Potency, µM (titrated, usually from 46.2 µM), for the others: at the top dose activity change, negative = growth inhibition, hits mostly inhibitors; chicken DT40 Tdp1-/-;hTDP1 cells + 20 nM CPT, ATP luminescence, 48 h; actives 12% (n = 420,000); note: potency is the fitted concentration of half-maximal effect; nearly all actives have a fitted effect of over 55% in size
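Chicken DT40 Tdp1-/- cells complemented with human TDP1, 400 cells/well, exposed to compounds plus 20 nM camptothecin for at least 48 h at 37 C; viability read as ATP content by CellTiter-Glo luminescence.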
* = called active by the depositor; ? = inconclusive; . = no result shown; [ ] = another dose, or the depositor's remark. Unless noted, calls come from the whole dose curve; as a rule, active = well fitted curve in the direction sought with a large enough effect; inconclusive = small, poorly fitted or top-dose-only effect, or another doubt; inactive = no such curve, though single readings can be large; an effect the other way counts as inactive or inconclusive. % is set by controls: 0 for no effect and ±100 for the full control effect.

SMILES | DT40 TDP1 no CPT | IL1B secr inh | TDP1 inh | Six1-Eya2 blk | CtBP-E1A blk | TDP1 cell CPT
O=C(NC1CCCC1)c1cc(Cl)ccc1[N+](=O)[O-] | 0% | 3 | -5% | 2 | 12 | -7%
O=C(COc1ccccc1C(=O)c1cnn(-c2ccccc2)c1)Nc1ccccc1 | 15µM* | 22 | 3% | 0 | -17 | ?
CCOC(=O)N1CCc2c(sc(NCc3sccc3C)c2C(=O)Nc2ccc(OC)cc2OC)C1 | ? | . | 11% | . | . | ?
CC(=O)Cc1nsc(NC(=O)c2ccc(Br)o2)n1 | 1.6µM* | 16 | 1% | -1 | 9 | ?
Cc1c(NC(=O)C(C)OC(=O)COc2ccccc2)c(=O)n(-c2ccccc2)n1C (stereo not drawn) | -14% | 28 | 2% | 5 | -5 | 19%
O=C(N/N=C/c1ccc(F)cc1)c1cc(-c2ccccn2)nc2ccccc12 | -19% | 18 | -4% | -2 | 6 | ?
CCN1CCN(c2ccc(NC(=O)c3ccc4c(c3)[nH]c(=O)n4Cc3ccc(F)cc3)cc2)CC1 | 29µM* | 29 | 3% | -25 | 1 | 18µM*
COc1ccc(C(C#N)N2CCC(c3ccccc3)=N2)cc1 (stereo not drawn) | ? | -90* | . | 2 | 2 | ?
COc1cccc(-n2ccnc2SCC(=O)Nc2ccccc2F)c1 | -29% | -70* | 9% | -14 | -13 | 0%
CCCCN(C(=O)Cn1ncc(Cl)c(Cl)c1=O)c1c(N)n(CC(C)C)c(=O)[nH]c1=O | ? | -26 | 3% | -20 | 9 | ?
COc1ccc(/C=C/C(=O)c2ccoc2)cc1 | ? | ? | 1% | 11 | -2 | ?
COc1ccc(OCCSc2nnc(C)n2-c2ccccc2)cc1 | 26µM* | -9 | 3% | -4 | -1 | 29µM*
CN(C)Cc1csc(NC(=O)Nc2cccc(Cl)c2)n1 | 18µM* | ? | . | ? | -4 | 26µM*
CN(C)c1ccc(C(CN)c2c[nH]c3ccccc23)cc1 (stereo not drawn) | 21µM* | 0 | 9% | ? | -5 | 18µM*
Cc1ccc(C)c(NC(=O)CCc2c(C)n(C)c3cc(-c4ccccc4C)nn3c2=O)c1 | 15µM* | . | 4% | . | . | 21µM*
S=c1[nH]nc(CSCc2ccccc2Cl)n1C1CCCCC1 | ? | -10 | 8% | -15 | -19 | ?
CCc1ccc(C(=O)CSC2=C(C#N)C(c3ccco3)C(C(C)=O)=C(C)N2)cc1 (stereo not drawn) | ? | . | -1% | . | . | ?
COc1cc(/C=N/Nc2nc(Nc3ccc(C)cc3)nc(-n3nc(C)cc3C)n2)cc(OC)c1OC | 2.9µM* | 4 | 6% | -23 | -27 | 4.6µM*
CCOC(=O)c1scc(-c2ccc(C)cc2)c1S(=O)(=O)N1CCN(c2ccccc2)CC1 | 8.2µM* | . | 6% | . | . | 13µM*
O=C(N=Nc1c(O)n(C2OC(=O)c3ccccc32)c2ccccc12)c1ccco1 (stereo not drawn) | . | . | 3% | . | . | .
COc1ccc(/C=N/n2cnn(Cc3ccccc3Cl)c2=S)cc1OC | ? | -55* | 6% | -11 | -9 | ?
Cn1cnc([N+](=O)[O-])c1Oc1ccc2ccccc2c1 | ? | -103* | 3% | 2 | -8 | 8.2µM*
CCC(=O)NC(=S)NNC(=O)c1ccc([N+](=O)[O-])cc1 | 18µM* | 1 | 3% | 0 | 8 | ?
Cc1ccc(S(=O)(=O)N2CCN(C(=O)n3ccnc3)CC2)cc1 | 12µM* | -15 | 4% | 3 | -2 | 0.65µM*
COc1ccc(NC(=O)c2c(NC(=O)CNCC(C)C)sc3c2CCC3)c(OC)c1 | 6.5µM* | 0 | 4% | -2 | -1 | 4.1µM*
SMILES | DT40 TDP1 no CPT | IL1B secr inh | TDP1 inh | Six1-Eya2 blk | CtBP-E1A blk | TDP1 cell CPT
CCCCCCn1cc(C(=O)OCC)c(=O)c2cc(F)c(F)cc21 | 23µM* | ? | 4% | 1 | 6 | ?
O=C(c1ccc2c(c1)OCO2)c1cn(Cc2ccc(F)cc2)c2ccccc2c1=O | ? | . | 3% | . | . | ?
O=C(C1COc2ccccc2O1)N1CCN(Cc2ccc(Br)cc2F)CC1 (stereo not drawn) | ? | -63* | 8% | -3 | -10 | ?
Nc1cc(=O)[nH]c(SCCSc2cc(Cl)ccc2Cl)n1 | -18% | 1 | . | -2 | 0 | ?
O=C(N/N=C/C=C/c1ccccc1[N+](=O)[O-])c1cc(-c2cccnc2)nc2ccccc12 | 21µM* | -14 | 0% | -5 | . | ?
COc1ccc(NC(=O)c2cc(S(=O)(=O)N3CCCCC3)c[nH]2)cc1 | -8% | 21 | . | -4 | 3 | 3%
COc1ccc(NC(=O)CSc2nccn2-c2cccc(OC)c2)cc1 | -28% | -7 | 12% | -10 | -3 | 4%
CC(=O)Nc1ccc(-c2ccnc3c2CC(C)(C(=O)NCCc2ccccc2)O3)cc1 (stereo not drawn) | -16% | -17 | . | -5 | -2 | ?
Cc1ccc(CNC(=O)CN(C)S(=O)(=O)c2ccc3c(c2)c(=O)n(C)c(=O)n3C)cc1 | -6% | . | 3% | . | . | -8%
CCN1C(=O)C(CC(=O)NCCc2ccccc2)N(NC(=O)c2cccnc2)C1=S (stereo not drawn) | -20% | 3 | 0% | -11 | 8 | 4%
CCn1nnc2cc(C(=O)Nc3cccc(Cl)c3)ccc21 | -17% | . | 5% | . | . | 6%
CC1(C)CC(=O)C(N=Nc2cc(Cl)c(Cl)c(Cl)c2)=C(O)C1 | 0% | 32 | 8% | -10 | -2 | -1%
COc1ccc(-c2nc3cc(C)ccc3cc2CN(C(=O)c2ccc(C)s2)C2CC2)cc1OC | 21µM* | . | . | . | . | -12%[9.04 µM]
Cc1[nH]c(C)c(S(=O)(=O)N2CCN(c3ccccc3)CC2)c1C(=O)N1CCCC1 | 18% | -7 | 3% | 0 | -1 | -7%
CCOC(=O)C1CCCN(C(=S)Nc2ccc(Nc3ccccc3)cc2)C1 (stereo not drawn) | 23µM* | -96* | 8% | -22 | -10 | ?
O=c1cc(-c2ccccc2)[nH]c2ccc(Cl)cc12 | . | . | 3%[234 µM] | . | . | .
N#CC1=C(N)OC2=C(C(=O)CCC2)C1c1ccc2c(c1)OCO2 (stereo not drawn) | -12% | 0 | . | 0 | . | 6%
